Source: PubChem BioAssay (NCATS)
Results filed as inconclusive are left out. Unless noted, the call rests on the fitted dose curve.

Experiment: Confirmation and Secondary Assay for Modulators of Hemoglobin Beta Chain Splicing at IVS2 705 locus (AID 930; active means well fitted activation curve with a large enough effect;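 further: HeLa cells stably expressing the EGFP-705 splicing reporter; GFP fluorescence per well restored by corrected splicing of the IVS2-705 intron in EGFP; % of control where 0% means no effect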)
Settings: HeLa EGFP-705 splicing reporter, GFP fluorescence, 48 h; series mostly up to 46.1 µM; activation: at the top concentration
Outline: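 Secondary splice-site specificity test uses HeLa expressing CMV-driven EGFP interrupted by IVS2-705; cells were treated 2 days at 37C with 500 nM antisense PNA as positive control.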

activation, inactive:
COc1cc2cc[n+]3cc4c(OC)c(OC)ccc4cc3c2cc1OC 3.39%, COc1cc(-c2cc(=O)c3c(O)c(OC)c(OC)c(OC)c3o2)cc(OC)c1OC 0.0476% [at 38.3 µM], CC1(C)CC2C1CCC1(C)OC2(C)CCC1O (stereo not given) 0.199% [at 38.3 µM], O=C(CCc1ccc(O)cc1)c1c(O)cc(O)cc1O[C@H]1OC(CO)C(O)C(O)C1O (stereo not given in full) 1.15% [at 38.3 µM], CC1(C)C[C@@H]2C(=O)CCC3O[C@@]3(C)CCC21 (stereo not given in full) 0.732% [at 38.3 µM], CC(=O)OC1CC(OC(C)=O)[C@]2(C)C(CC(=O)[C@]3(C)C2CC[C@@]2(C)C(C(=O)O)OC(=O)C4OC423)C1(C)C (stereo not given in full) 1.94%, CC(C)=CCc1c(O)cc2oc(C)cc(=O)c2c1O 0.112%, COc1ccc2c(=O)c(CC(=O)O)coc2c1 1.72%, CC(CCC(=O)O)C1CCC2C3CC[C@H]4CC(O)CC[C@@]4(C)C3CC(O)[C@]12C (stereo not given in full) 1.86%, CC1(C)OC2CC3C4CC(F)C5=CC(=O)C=C[C@@]5(C)[C@@]4(F)C(O)C[C@@]3(C)[C@]2(C(=O)CO)O1 (stereo not given in full) -0.106%, C=C1C(=O)OC2CC1C(OC(C)=O)CC(C)=CCCC(C)=CCC[C@@]2(C)O (stereo not given in full) 0.793%, Oc1ccc(C2Oc3cc(O)cc(O)c3CC2O)cc1 (stereo not given) 1.8%, O=c1cc(-c2ccc(O)cc2)oc2cc(O)ccc12 -1.45%, S=c1ccss1 1.4% [at 38.3 µM], COC(=O)CC1C(C)(C)C2(O)OC34CC2C(=O)[C@@]1(C)C3CC[C@]1(C)C4=CC(=O)OC1c1ccoc1 (stereo not given in full) 0.26%, COc1ccc(C(=O)c2ccc(O)cc2)c(O)c1O 0.731% [at 38.3 µM], COc1cccc(O)c1O -0.484% [at 38.3 µM], O=C(/C=C/c1ccccc1)c1ccc(O)cc1 0.888%, CCOC(=O)c1c(C)cc(O)c(C=O)c1O -0.466%, COc1ccc(-c2coc3c(O)c(OC)ccc3c2=O)cc1 0.438% [at 38.3 µM], CC1(C)OC2CC3C4CCC5=CC(=O)C=C[C@@]5(C)[C@]4(F)C(O)C[C@@]3(C)[C@]2(C(=O)CO)O1 (stereo not given in full) 1.89%, COC(=O)/C(C)=C/CC12OC(C)(C)C3CC(C=C4C(=O)c5cc6c(c(CCC(C)(C)Cl)c5OC431)OC1(C)CCC(=C(C)C)C6C1)C2=O (stereo not given) -0.159%, CC(N)C(O)c1cccc(O)c1 (stereo not given) 1.43%, CC(=O)OCC1OC(n2c(Br)nc3c(=O)[nH]c(N)nc32)C(OC(C)=O)C1OC(C)=O (stereo not given) 0.383% [at 38.3 µM], C[C@]12CCC3c4ccc(OC(=O)c5ccccc5)cc4CCC3C1CCC2=O (stereo not given in full) 0.0364% [at 38.3 µM], CCOC(=O)CCC(=O)O[C@H]1C(O[C@@H]2C(C)[C@H](O[C@H]3C[C@@](C)(OC)C(O)C(C)O3)C(C)C(=O)OC(CC)[C@@](C)(O)C(O)[C@H](C)C(=O)C(C)C[C@]2(C)O)OC(C)CC1N(C)C (stereo not given in full) -0.518%, CC1(C)C(=O)C2C[C@]3(O)C4=CC(=O)OC(c5ccoc5)[C@]4(C)CCC3[C@](C)(C2=O)C1CC(=O)O (stereo not given in full) 0.386%, COc1cc(OC)c(C(C)=O)c(O)c1C -0.109%, CC(=O)OC1CC2C(C)(C)C(=O)[C@@H]3OC3[C@@]2(C)C2CC[C@]3(C)C(=CC(=O)OC3c3ccoc3)[C@]12C (stereo not given in full) 0.265% [at 38.3 µM], CC1(C)CCC2(C(=O)O)CC[C@]3(C)C(=CCC4[C@]5(C)CCC(O)C(C)(C)C5C(O)C[C@]43C)C2C1 (stereo not given in full) -0.465%, CC1(C)CC2/C(CO)=C/C=C/[C@](C)(O)CC[C@]21O (stereo not given in full) -0.163% [at 38.3 µM], COc1c(O)cc2c(-c3ccccc3)cc(=O)oc2c1OC 1.59% [at 38.3 µM], COC(=O)CC1C(C)(C)C(OC(C)=O)C2CC3=C4CC(=O)OC(c5ccoc5)[C@]4(C)CCC3[C@@]1(C)C2=O (stereo not given in full) 3.31%, Oc1ccc2c(c1)OC(c1ccc(O)c(O)c1)C(O)C2 (stereo not given) 0.216% [at 38.3 µM], C#C[C@]1(O)CCC2C3CCC4=Cc5oncc5C[C@@]4(C)C3CC[C@@]21C (stereo not given in full) -1.56%, CC(=O)OC1CC2C(C)(C)C=CC(=O)[C@@]2(C)C2CC[C@@]3(C)C(c4ccoc4)OC(=O)C4OC43[C@]12C (stereo not given in full) 0.842%, CC(=O)OCC(=O)[C@@]12OC(C)(C)OC1CC1C3CC(F)C4=CC(=O)C=C[C@@]4(C)[C@@]3(F)C(O)C[C@]12C (stereo not given in full) -0.643%, CC1(C)CCCC2(C)C3C(O)CC2(C)C(O)C31 (stereo not given) -0.834% [at 38.3 µM], C=C1C[C@@]23C[C@@]1(O)CCC2[C@@]12C=CC(O)[C@](C)(C(=O)O1)C2C3C(=O)O (stereo not given in full) -0.184% [at 38.3 µM], CC(Oc1ccccc1)C(=O)NC1C(=O)N2C(C(=O)O)C(C)(C)S[C@@H]12 (stereo not given in full) -0.623% [at 38.3 µM]

Experiment: qHTS Assay for Lipid Storage Modulators (AID 1519); further: on the % scale 0 is the no-effect control and ±100 the full control effect
Settings: Drosophila S3 cells, BODIPY lipid droplet/cell ratio, laser cytometry; at 57.5 µM (top of the series); cells loaded with oleic acid
Outline: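 Cells seeded at 5,000 per well were treated with compounds over a concentration series and loaded with oleic acid (400 uM, as added). Lipid droplet fluorescence (488 nm excitation, 500-530 nm channel) was read by laser-scanning cytometry and normalized to 20 uM Triacsin C.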

Activity change, negative = inhibition, inactive:
COc1cc2cc[n+]3cc4c(OC)c(OC)ccc4cc3c2cc1OC 10.9%, COc1cc(-c2cc(=O)c3c(O)c(OC)c(OC)c(OC)c3o2)cc(OC)c1OC 0.715%, CC1(C)CC2C1CCC1(C)OC2(C)CCC1O (stereo not given) 2.02%, O=C(CCc1ccc(O)cc1)c1c(O)cc(O)cc1O[C@H]1OC(CO)C(O)C(O)C1O (stereo not given in full) 6.17%, CC1(C)C[C@@H]2C(=O)CCC3O[C@@]3(C)CCC21 (stereo not given in full) 3.76%, CC(=O)OC1CC(OC(C)=O)[C@]2(C)C(CC(=O)[C@]3(C)C2CC[C@@]2(C)C(C(=O)O)OC(=O)C4OC423)C1(C)C (stereo not given in full) 3.41%, CC(C)=CCc1c(O)cc2oc(C)cc(=O)c2c1O 2.12%, COc1ccc2c(=O)c(CC(=O)O)coc2c1 4.63%, CC(CCC(=O)O)C1CCC2C3CC[C@H]4CC(O)CC[C@@]4(C)C3CC(O)[C@]12C (stereo not given in full) 8.52%, CC1(C)OC2CC3C4CC(F)C5=CC(=O)C=C[C@@]5(C)[C@@]4(F)C(O)C[C@@]3(C)[C@]2(C(=O)CO)O1 (stereo not given in full) 3.9%, C=C1C(=O)OC2CC1C(OC(C)=O)CC(C)=CCCC(C)=CCC[C@@]2(C)O (stereo not given in full) -0.0283%, Oc1ccc(C2Oc3cc(O)cc(O)c3CC2O)cc1 (stereo not given) 14.6%, O=c1cc(-c2ccc(O)cc2)oc2cc(O)ccc12 10.6%, S=c1ccss1 7.62%, COC(=O)CC1C(C)(C)C2(O)OC34CC2C(=O)[C@@]1(C)C3CC[C@]1(C)C4=CC(=O)OC1c1ccoc1 (stereo not given in full) 4.29%, COc1ccc(C(=O)c2ccc(O)cc2)c(O)c1O 4.3%, COc1cccc(O)c1O 7.71%, O=C(/C=C/c1ccccc1)c1ccc(O)cc1 4.07%, CCOC(=O)c1c(C)cc(O)c(C=O)c1O 7.6%, COc1ccc(-c2coc3c(O)c(OC)ccc3c2=O)cc1 2.6%, CC1(C)OC2CC3C4CCC5=CC(=O)C=C[C@@]5(C)[C@]4(F)C(O)C[C@@]3(C)[C@]2(C(=O)CO)O1 (stereo not given in full) -5.31%, COC(=O)/C(C)=C/CC12OC(C)(C)C3CC(C=C4C(=O)c5cc6c(c(CCC(C)(C)Cl)c5OC431)OC1(C)CCC(=C(C)C)C6C1)C2=O (stereo not given) 14.1%, CC(N)C(O)c1cccc(O)c1 (stereo not given) 8.66%, CC(=O)OCC1OC(n2c(Br)nc3c(=O)[nH]c(N)nc32)C(OC(C)=O)C1OC(C)=O (stereo not given) 1.02%, C[C@]12CCC3c4ccc(OC(=O)c5ccccc5)cc4CCC3C1CCC2=O (stereo not given in full) 11.1%, CCOC(=O)CCC(=O)O[C@H]1C(O[C@@H]2C(C)[C@H](O[C@H]3C[C@@](C)(OC)C(O)C(C)O3)C(C)C(=O)OC(CC)[C@@](C)(O)C(O)[C@H](C)C(=O)C(C)C[C@]2(C)O)OC(C)CC1N(C)C (stereo not given in full) -0.5%, CC1(C)C(=O)C2C[C@]3(O)C4=CC(=O)OC(c5ccoc5)[C@]4(C)CCC3[C@](C)(C2=O)C1CC(=O)O (stereo not given in full) 3.73%, COc1cc(OC)c(C(C)=O)c(O)c1C 17%, CC(=O)OC1CC2C(C)(C)C(=O)[C@@H]3OC3[C@@]2(C)C2CC[C@]3(C)C(=CC(=O)OC3c3ccoc3)[C@]12C (stereo not given in full) 2.11%, CC1(C)CCC2(C(=O)O)CC[C@]3(C)C(=CCC4[C@]5(C)CCC(O)C(C)(C)C5C(O)C[C@]43C)C2C1 (stereo not given in full) 10.3%, CC1(C)CC2/C(CO)=C/C=C/[C@](C)(O)CC[C@]21O (stereo not given in full) 4.24%, COc1c(O)cc2c(-c3ccccc3)cc(=O)oc2c1OC 5.27%, COC(=O)CC1C(C)(C)C(OC(C)=O)C2CC3=C4CC(=O)OC(c5ccoc5)[C@]4(C)CCC3[C@@]1(C)C2=O (stereo not given in full) -5.96%, Oc1ccc2c(c1)OC(c1ccc(O)c(O)c1)C(O)C2 (stereo not given) 6.52%, C#C[C@]1(O)CCC2C3CCC4=Cc5oncc5C[C@@]4(C)C3CC[C@@]21C (stereo not given in full) 9.19%, CC(=O)OC1CC2C(C)(C)C=CC(=O)[C@@]2(C)C2CC[C@@]3(C)C(c4ccoc4)OC(=O)C4OC43[C@]12C (stereo not given in full) 5.35%, CC(=O)OCC(=O)[C@@]12OC(C)(C)OC1CC1C3CC(F)C4=CC(=O)C=C[C@@]4(C)[C@@]3(F)C(O)C[C@]12C (stereo not given in full) 5.49%, CC1(C)CCCC2(C)C3C(O)CC2(C)C(O)C31 (stereo not given) 1.58%, C=C1C[C@@]23C[C@@]1(O)CCC2[C@@]12C=CC(O)[C@](C)(C(=O)O1)C2C3C(=O)O (stereo not given in full) 1.95%, CC(Oc1ccccc1)C(=O)NC1C(=O)N2C(C(=O)O)C(C)(C)S[C@@H]12 (stereo not given in full) 7.31%
